Assay [1] is described as follows: compounds binding Alexa647 anti-His antibody – biochemical, small-molecule microarray, 635 nm fluorescence, artefact control for SMM control protein annotation, primary screen (AID 1128).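 Also: score merges feature fluorescence with signal-to-noise for each printed compound spot.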 Particulars: higher = more signal.
For assay [2], the system named is Human papillomavirus type 1a E7 protein (residues 1-88). The assay can be described thus: HPV1a E7 small-molecule binders, primary screen, biochemical, small-molecule microarray, residues 1-88, 635 nm (AID 1129). Particulars: small-molecule microarray binding, fluorescence 635 nm; higher = more signal.
The target in assay [3] is Focal adhesion kinase 1 (Homo sapiens) (UniProt Q05397). As to the kind of experiment: PTK2 protein binding on printed compound slides – biochemical, small-molecule microarray, 635/667 nm fluorescence, BSA, DTT, primary screen (AID 1130).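 Also: composite of spot emission at 667 nm and signal to noise over triplicate slides.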 Particulars: 635 nm fluorescence, higher = more signal.
The test system of assay [4] is Fibrinogen (Alexa647-labelled). The assay can be described thus: Alexa647-fibrinogen binding to printed small molecules – biochemical, small-molecule microarray, 635/667 nm fluorescence, artefact control for SMM control-protein annotation, profiling panel (AID 1131).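 Also: z-score merges 667 nm fluorescence with per-spot signal-to-noise over triplicate slides.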 Particulars: fibrinogen-A647 binding fluorescence, higher = more signal.
Assay [5] concerns the target Follistatin (Homo sapiens) (UniProt P19883). The assay can be described thus: FST protein binding to printed compounds – biochemical, small-molecule microarray, 635/667 nm fluorescence, primary screen (AID 1132). Conditions: 635 nm fluorescence, higher = more signal.
Assay [6] concerns the target Fibroblast growth factor 2 (Homo sapiens) (UniProt P09038). As to the kind of experiment: basic fibroblast growth factor binding to printed compounds – biochemical, small-molecule microarray, 635/667 nm fluorescence, primary screen (AID 1133). Conditions: FGF2, fluorescence 635/667, higher = more signal.
Assay [7] is described as follows: JC-1 mitochondrial potential readout, lung cancer cells – cell-based, A549, JC-1 fluorescence, basal, 24 h, 100 nL, profiling panel (AID 1138).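 Also: A549 lung adenocarcinoma cells under basal conditions with no added stimulus; test concentration not given here.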 Conditions: higher = more signal.
Assay [8] deals with Lefty1. The assay can be described thus: Lefty1 protein binding to printed compounds – biochemical, small-molecule microarray, 635/667 nm fluorescence, primary screen (AID 1139). Particulars: fluorescence 635/667, higher = more signal.
For assay [9], the system named is wheat germ agglutinin (Triticum aestivum), Alexa647-labelled. As to the kind of experiment: Alexa647-WGA lectin binding to printed small molecules – biochemical, small-molecule microarray, 635/667 nm fluorescence, artefact control for SMM control-protein annotation, profiling panel (AID 1140).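 Also: score merges 667 nm feature emission with signal to noise over triplicate slides.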 Particulars: WGA-A647 binding, 635 nm fluorescence, higher = more signal.

Assay [10] deals with Luciferin 4-monooxygenase (Photinus pyralis) (UniProt P08659). As to the kind of experiment: inhibition of purified Photinus pyralis luciferase – biochemical, luminescence, purified enzyme, 2006 set, primary screen (AID 1141).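 Also: cell-free assay with purified firefly luciferase at 100 ng per well in PBS; test concentration not given here.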 Conditions: purified firefly luciferase, SteadyGlo luminescence, 30 min; higher = more signal, called active from +8 up or from −8 down.
The subject of assay [11] is Wnt5a (protein binding on small-molecule microarray). As to the kind of experiment: small molecules binding Wnt5a protein – biophysical, small-molecule microarray, 635/667 nm fluorescence, primary screen (AID 1142).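 Also: fluorescence read at 667 nm with signal to noise per printed feature.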 Conditions: 635 nm fluorescence, higher = more signal.
The nature of assay [12]: ATP-based viability of Huh7 replicon cells – cell-based, CellTiter-Glo luminescence, basal, 48 h, cytotoxicity control for HCV replication inhibitor project, primary screen (AID 1143).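 Also: Huh7 hepatoma cells carrying a hepatitis C replication reporter with no stimulus; test concentration not given here.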 Particulars: higher = more signal, called active from +8 up or from −8 down.
Assay [13] can be described thus: Pseudomonas biofilm growth suppression – PAO1 strain, BacTiter-Glo luminescence, LB-PBS, primary screen (AID 1144). Conditions: P. aeruginosa PAO1 biofilm, 12 h, higher = more signal.
The nature of assay [14]: basal CRE-LacZ reporter activity in PC12 – cell-based, unstimulated, primary screen (AID 1145). Conditions: no forskolin, luminescence, 4.5 h, higher = more signal, called active from +8 up or from −8 down.
Assay [15] can be described thus: forskolin-driven CRE-LacZ activity in PC12 – cell-based, CRE-LacZ reporter, forskolin-stimulated, primary screen (AID 1146).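 Also: PC12 cells with 6xCRE LacZ reporter stimulated by forskolin 10 µM; beta-galactosidase reporter signal reflecting CREB driven transcription.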 Conditions: luminescence, 4.5 h, higher = more signal, called active from +8 up or from −8 down.
Assay [16] concerns the target Streptavidin (Streptomyces avidinii) (UniProt P22629). As to the kind of experiment: compounds binding control protein streptavidin – biophysical, small-molecule microarray, 635/667 nm fluorescence, artefact control for SMM compound annotation, primary screen (AID 1147).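 Also: signal reflects streptavidin binding to arrayed compounds as a control protein.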 Particulars: higher = more signal.
Assay [17] can be described thus: probe aInhba binding on compound microarray – biochemical, small-molecule microarray, 635/667 nm fluorescence, primary screen (AID 1148).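 Also: score merges 667nm spot fluorescence with signal-to-noise for antibody binding to printed compounds.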 Particulars: higher = more signal.
For assay [18], the target named is Torsin-1A (Homo sapiens) (UniProt O14656). As to the kind of experiment: TOR1A wild-type binding on microarray – cell lysate, small-molecule microarray, lysate, 635/667 nm, primary screen (AID 1149). Particulars: COS7 hTOR1A-WT lysate, 635 nm fluorescence, higher = more signal.
Assay [19] has the same target. As to the kind of experiment: torsin A mutant lysate binding on microarrays – cell lysate, small-molecule microarray, COS7 lysate, 635/667 nm fluorescence, primary screen (AID 1150).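 Also: score pools 667 nm emission and signal to noise measuring lysate protein binding.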 Conditions: COS7 hTOR1A mutant lysate, 635 nm fluorescence, higher = more signal.
Assay [20] relates to Sonic hedgehog protein (Shh). As to the kind of experiment: Sonic hedgehog microarray binding compounds – biochemical, small-molecule microarray, 635/667 nm fluorescence, primary screen (AID 1151).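 Also: Shh protein binding to compounds spotted on small-molecule microarray slides; score combines spot fluorescence intensity with signal-to-noise across triplicate slides.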 Conditions: 635 nm fluorescence, higher = more signal.

The source made the active and inactive calls. Unless noted, no rule for the calls is given here.

Sequence of Torsin-1A (Homo sapiens) (O14656 whole entry, looked up): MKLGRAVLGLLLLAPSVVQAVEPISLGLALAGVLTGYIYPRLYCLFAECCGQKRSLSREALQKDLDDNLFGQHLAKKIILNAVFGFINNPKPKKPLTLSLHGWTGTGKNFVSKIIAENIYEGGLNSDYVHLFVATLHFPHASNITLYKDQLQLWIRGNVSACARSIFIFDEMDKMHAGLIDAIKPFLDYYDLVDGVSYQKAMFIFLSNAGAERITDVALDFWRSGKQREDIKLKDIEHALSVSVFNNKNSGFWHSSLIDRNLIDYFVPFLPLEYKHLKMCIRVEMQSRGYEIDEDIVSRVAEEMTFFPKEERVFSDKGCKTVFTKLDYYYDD
Sequence of Fibroblast growth factor 2 (Homo sapiens) (P09038 whole entry, looked up): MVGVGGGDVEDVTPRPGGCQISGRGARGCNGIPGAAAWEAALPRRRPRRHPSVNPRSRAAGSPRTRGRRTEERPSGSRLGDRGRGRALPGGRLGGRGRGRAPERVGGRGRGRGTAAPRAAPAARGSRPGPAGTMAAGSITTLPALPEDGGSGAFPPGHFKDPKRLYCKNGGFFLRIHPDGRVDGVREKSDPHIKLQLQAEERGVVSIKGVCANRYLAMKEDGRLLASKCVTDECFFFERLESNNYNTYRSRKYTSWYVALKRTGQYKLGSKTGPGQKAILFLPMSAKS
Sequence of Streptavidin (Streptomyces avidinii) (P22629 whole entry, looked up): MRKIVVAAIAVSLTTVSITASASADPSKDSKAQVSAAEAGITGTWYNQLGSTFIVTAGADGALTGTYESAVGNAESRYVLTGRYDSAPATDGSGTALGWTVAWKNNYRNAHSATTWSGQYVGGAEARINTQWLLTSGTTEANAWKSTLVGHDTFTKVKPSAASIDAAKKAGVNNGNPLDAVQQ
Sequence of Luciferin 4-monooxygenase (Photinus pyralis) (P08659 whole entry, looked up): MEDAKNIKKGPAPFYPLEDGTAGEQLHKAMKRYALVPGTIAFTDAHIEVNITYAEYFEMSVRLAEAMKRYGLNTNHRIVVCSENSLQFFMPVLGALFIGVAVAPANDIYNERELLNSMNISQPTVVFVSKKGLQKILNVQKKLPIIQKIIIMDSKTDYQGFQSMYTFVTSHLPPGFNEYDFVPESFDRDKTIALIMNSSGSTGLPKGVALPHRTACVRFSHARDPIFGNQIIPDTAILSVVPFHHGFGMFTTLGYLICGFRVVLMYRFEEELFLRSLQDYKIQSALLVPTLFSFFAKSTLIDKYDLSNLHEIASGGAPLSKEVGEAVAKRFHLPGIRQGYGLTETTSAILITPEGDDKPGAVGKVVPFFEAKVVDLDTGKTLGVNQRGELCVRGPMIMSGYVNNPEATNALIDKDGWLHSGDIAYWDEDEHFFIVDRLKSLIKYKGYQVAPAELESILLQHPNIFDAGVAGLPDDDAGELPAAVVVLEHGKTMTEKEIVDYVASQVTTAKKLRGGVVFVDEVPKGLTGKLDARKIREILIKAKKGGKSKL
Sequence of Focal adhesion kinase 1 (Homo sapiens) (Q05397 whole entry, looked up): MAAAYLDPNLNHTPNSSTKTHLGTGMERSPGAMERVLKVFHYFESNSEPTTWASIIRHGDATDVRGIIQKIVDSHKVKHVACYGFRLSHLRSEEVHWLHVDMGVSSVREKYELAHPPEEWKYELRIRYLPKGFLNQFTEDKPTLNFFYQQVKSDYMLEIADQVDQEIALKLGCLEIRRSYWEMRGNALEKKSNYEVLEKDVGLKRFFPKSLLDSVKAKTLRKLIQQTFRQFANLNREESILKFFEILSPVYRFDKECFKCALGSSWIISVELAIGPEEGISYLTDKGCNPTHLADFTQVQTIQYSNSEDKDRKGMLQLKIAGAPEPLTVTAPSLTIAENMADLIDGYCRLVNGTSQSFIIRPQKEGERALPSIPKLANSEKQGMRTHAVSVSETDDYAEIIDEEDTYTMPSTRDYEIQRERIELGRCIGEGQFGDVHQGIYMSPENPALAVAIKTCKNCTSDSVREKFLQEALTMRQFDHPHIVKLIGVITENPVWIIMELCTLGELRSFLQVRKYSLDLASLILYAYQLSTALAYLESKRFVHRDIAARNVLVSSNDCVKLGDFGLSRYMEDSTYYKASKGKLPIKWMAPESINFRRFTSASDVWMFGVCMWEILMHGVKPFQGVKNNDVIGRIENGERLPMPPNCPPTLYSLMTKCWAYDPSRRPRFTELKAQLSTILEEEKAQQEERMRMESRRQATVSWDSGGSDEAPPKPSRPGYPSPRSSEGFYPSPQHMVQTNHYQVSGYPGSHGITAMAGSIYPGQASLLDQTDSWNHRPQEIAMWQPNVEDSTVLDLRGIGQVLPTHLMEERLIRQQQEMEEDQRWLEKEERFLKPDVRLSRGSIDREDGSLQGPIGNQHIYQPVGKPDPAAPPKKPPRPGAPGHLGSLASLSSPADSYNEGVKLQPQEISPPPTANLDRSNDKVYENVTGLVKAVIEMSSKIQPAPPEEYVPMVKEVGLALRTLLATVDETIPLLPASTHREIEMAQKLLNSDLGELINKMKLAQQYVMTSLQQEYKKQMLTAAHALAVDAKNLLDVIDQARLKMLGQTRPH
Sequence of Follistatin (Homo sapiens) (P19883 whole entry, looked up): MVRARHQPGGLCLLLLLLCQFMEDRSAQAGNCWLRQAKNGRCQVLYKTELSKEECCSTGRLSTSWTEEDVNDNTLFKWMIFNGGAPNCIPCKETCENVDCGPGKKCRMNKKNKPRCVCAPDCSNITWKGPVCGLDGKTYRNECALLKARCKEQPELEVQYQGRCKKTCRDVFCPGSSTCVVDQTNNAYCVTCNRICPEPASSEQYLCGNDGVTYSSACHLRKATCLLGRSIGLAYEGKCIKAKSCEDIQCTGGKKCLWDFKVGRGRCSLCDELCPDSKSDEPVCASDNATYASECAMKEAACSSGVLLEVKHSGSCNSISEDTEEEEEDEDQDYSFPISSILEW

For `O=C1NC(=O)C2C1C=CC(C(O)c1ccc(Br)cc1)N2Nc1ccccn1` (stereo not given), the composite z-score in assay [1] amounted to 1.32; in assay [2], 0.173; in [3], 0.231; in assay [4] it was 0.995; in assay [5] it was 0.426; in assay [6] it was 0.657. For the same compound, the composite z-score was -0.162 in [8]; 0.806 in [9]; 0.336 in [11]; 0.363 in assay [16]; 0.126 in assay [17]; 0.196 in assay [18]. Moreover, the values for the composite z-score in assay [19] and in assay [20] were 0.301 and -0.248, respectively. The z-score is 0.631 in [7]; -1.52 (inactive) in assay [10]; -0.0358 (inactive) in [12]; -1.45 (inactive) in assay [13]; -0.322 (inactive) in assay [14]; 0.521 (inactive) in assay [15].
Take `C=C(COC)/C(=C/C[C@@H](OC(=O)c1ccncc1)c1ccc(CO)o1)c1cnc2ccccc2c1`: the composite z-score in assay [1] was 1.87; in assay [2] it was 1.22; in assay [3], 0.268; in [4] it was 0.973; in assay [5], 1.47; in assay [6], 1.61. Moreover, the composite z-score in assay [8] was 1.67; in assay [9], 1.56; in [11], 0.911; in assay [16], 1.07; in assay [17], -0.0136; in assay [18], 1.86. Besides, the composite z-score in [19] turned out to be 0.962; in [20], 2.46. The z-score in assay [7] was -0.557; in [10], -2.96 (inactive); in assay [12] it was 0.173 (inactive); in [13], -0.854 (inactive); in assay [14], -0.611 (inactive); in assay [15] it was -0.0377 (inactive).
In the case of `COc1cc2c(cc1OC)CN(C(=O)[C@@H]1[C@H]3C(=O)O[C@H](c4ccccc4)[C@H](c4ccccc4)N3[C@H](c3ccccc3OCCO)[C@@]13C(=O)Nc1ccc(C#CC4(O)CCCCCC4)cc13)CC2`, the composite z-score was 1.57 in assay [1]; 1.17 in [2]; -0.0242 in assay [3]; 0.787 in assay [4]; 0.954 in assay [5]; 0.513 in assay [6]. Also, the composite z-score in [8] was 0.895; in assay [9], 0.9; in assay [11], 0.0109; in assay [16] it was 0.445; in [17], -0.0523; in [18], 0.825. The composite z-score in assay [19] is 0.827; in assay [20], 0.791. Besides, the z-score in [7] was -0.825; in assay [10], -0.877 (inactive); in [12], -2.91 (inactive); in assay [13], -0.0135 (inactive); in assay [14], -0.788 (inactive); in [15], -0.749 (inactive).
For the compound `C=C(CCCC)/C(=C/C[C@@H](OC(=O)c1ccncc1)c1cccc(OCCO)c1)c1cnc2ccccc2c1`, the composite z-score in assay [1] was 0.65; in assay [2] it was 0.539; in [3], 0.0663; in assay [4], 0.832; in assay [5] it was 1.5; in assay [6], 1.74. In addition, the composite z-score came to 1.6 in [8]; 0.871 in assay [9]; 1.25 in assay [11]; 1.49 in assay [16]; 0.194 in assay [17]; 1.22 in [18]. The composite z-score in assay [19] came to 0.0816; in assay [20] it was 2.09. For the same compound, the z-score in [7] was 1.14; in [10], -1.63 (inactive); in [12], -3.08 (inactive); in assay [13] it was -0.772 (inactive); in [14], 3.22 (inactive); in [15], 0.644 (inactive).

The values above are taken from PubChem BioAssay.
